# A selection: hits, their analogues and other compounds. The true share with any hit is near 4.3%.
# SW480 rereplic = induces DNA re-replication in SW480 colon adenocarcinoma cells; SW480 DNA re-replication, Hoechst DNA content imaging, 48 h; Potency, µM (titrated, usually from 46.1 µM), inactives show at the highest dose re-replication activation, most hits filed as activators; actives 1.8% (n = 340,000); AID 624297; further: potency means the concentration at half of the fitted maximal effect; % of control where 0% means no effect; nearly all actives have a fitted effect of over 55% in size
#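 Image-based DNA-content assay: after two days of treatment, nuclei were labelled with the DNA dye Hoechst and imaged, and hits were compounds raising the count of nuclei showing high fluorescence intensity.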
# MCF10A rereplic = inducers of DNA re-replication in MCF 10A breast cells. MCF 10A DNA re-replication, Hoechst nuclear intensity, 48 h. Potency, µM (doses to about 46.1 µM), for inactives: top-dose activity, positive = re-replication, hits mostly activators. actives 2.9% (n = 350,000). AID 624296; further: potency means the concentration at half of the fitted maximal effect; % of control where 0% means no effect; nearly all actives have a fitted effect of over 50% in size
# Giardia killer = Giardia lamblia killing; Giardia lamblia trophozoite viability; activity change, % at 7.66 µM, hits read low; actives 0.15% (n = 340,000); in the data active means activity change below about -80%; inconclusive means between about -30% and that limit;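 further: parasites exposed to compound for two days anaerobically before the ATP read; on the % scale 0 is the no-effect control and ±100 the full control effect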
#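 Giardia trophozoites, 100 cells per well, were exposed to compounds for 48 hrs at 37 deg C under anaerobic conditions; viability was then read as ATP content by bioluminescence after 15-30 min at room temperature.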
# uPA surface inh = blocks generation of uPA at the cell surface | AID 540303 | actives 0.31% (n = 330,000) | cell surface uPA generation assay, qHTS | Potency, µM (series often up to 38.3 µM), for the others: at the top dose activity change, negative = inhibition, actives largely listed as inhibitors; active means well fitted inhibition curve with a large enough effect; inconclusive means small, poorly fitted or top-dose-only effect; inactive means no such curve, though single readings can be large or run the other way; tested in mouse RAW 264.7 cells; further: potency means the concentration at half of the fitted maximal effect; on the % scale 0 is the no-effect control and ±100 the full control effect; nearly all actives have a fitted effect of over 55% in size
# An asterisk follows results filed as active; ? = inconclusive; . = not tested or not shown; [ ] = another dose, or the depositor's remark. Unless noted, the call rests on the fitted dose curve; in most records, active means well fitted activation curve with a large enough effect; inconclusive means small, poorly fitted or top-dose-only effect; inactive means no such curve, though single readings can be large or run the other way.
SMILES,SW480 rereplic,MCF10A rereplic,Giardia killer,uPA surface inh
Cc1ccc(NC(=O)CN(C)C(=O)Cc2ccc(Cl)c(Cl)c2)cc1,27.0%,5.5%,11.8,7.8%
CN1CCN(C(=O)CCCN2C(=O)/C(=C/c3cccc(Br)c3)SC2=S)CC1,?,23.1µM*,60.8,-11.1%
Cc1nn(C)c(Cl)c1CN1CCCC(C(=O)Nc2ccc(-c3cscn3)cc2)C1 (stereo unspecified),0.6%,?,-15.1,3.1%
CC(=O)N[C@@H](Cc1ccc(O)cc1)C(=O)O,-3.2%,-0.8%,.,.
CC(CCc1ccccc1)NC(=O)c1cc2sccc2n1C (stereo unspecified),?,14.6µM*,21.3,.
O=C(CCN1CCOCC1)c1ccccc1,199.0%,2.59µM*,6.1,-0.6%
Cn1c(N)c(C(=O)N/N=C/c2ccccc2)sc1=S,?,23.1µM*,-6.8,1.1%
O=C(O)c1cc(NN=C2CCN(Cc3ccccc3)CC2)ccc1Cl,4.0%,0.9%,2.6,10.3%
Cc1cc(N2CCN(C)CC2)nc2ccc(NC(=S)N3CCN(c4ccc(Cl)cc4)CC3)cc12,11.6µM*,29.1µM*,?,5.8%
COc1ccc(C2NC(=S)NC3=C2N2CCC3CC2)cc1 (stereo unspecified),-5.8%,1.3%,-9.8,-1.2%
Cc1cc(C)c(S(=O)(=O)/N=C2\C=CC(=O)C(Cl)=C2)c(C)c1,3.1%,12.6µM*,-13.3,.
CCN(CC)c1ccc(NC2=C(Cl)C(=O)c3ccccc3C2=O)cc1,?,4.61µM*,-3.0,-1.5%
Cc1ccc(-c2cc3c(nn2)-c2ccccc2C3=O)cc1,-6.9%,13.5%,-96.7*,-16.9%
CC[C@](C)(CN(C)C)OC(=O)c1ccccc1,0.5%[20.6 µM],5.8%[20.6 µM],.,.
COc1ccc(NC(=O)CN(C)C(=O)/C=C/c2cn(-c3ccccc3)nc2-c2cccs2)cc1,2.6%,2.0%,12.6,-1.2%
CCOc1ccc(N(CC(=O)Nc2cccc(F)c2)S(=O)(=O)c2c(C)noc2C)cc1,18.4%,?,-21.1,?
CC1CCCCN1C(=O)CN1C(=O)CSc2ccc(S(=O)(=O)N3CCOCC3)cc21 (stereo unspecified),4.6%,-3.1%,-6.2,-1.2%
O=C(Cn1c(NCCCO)nc2ccccc21)c1ccco1,?,18.4µM*,-12.8,3.5%
CCOc1ccc(C2Nc3ccc4ccccc4c3-c3c2c(=O)oc2ccccc32)cc1 (stereo unspecified),?,5.17µM*,-3.5,7.6%
COc1ccc(C(C)=O)cc1CN1CCCCC1,0.1%,14.6µM*,8.3,-1.7%
CC(=O)c1cc(NC(=O)c2ccccc2)c(=O)oc1C,0.0%,?,9.3,-7.7%
COc1ccccc1N=C1SC(C(=O)Nc2cccc(Cl)c2Cl)C(N)=C1C(N)=O (stereo unspecified),23.1µM*,11.6µM*,-1.6,-5.5%
Cc1cccc(/C=N/NC(=O)c2cc(Br)ccc2OCc2ccccc2)n1,?,?,3.8,-6.9%
CC1(C)CC(=O)C2=C(C1)Oc1nc3ccccc3cc1C2C(C#N)C#N (stereo unspecified),?,9.2µM*,20.4,-8.0%
O=C(Nc1cc(Cl)ccc1-n1cncn1)c1ccc([N+](=O)[O-])s1,23.1µM*,20.6µM*,?,-10.5%
SMILES,SW480 rereplic,MCF10A rereplic,Giardia killer,uPA surface inh
O=C(/C=C/C(Cl)(Cl)Cl)Nc1ccc(Cl)cc1,?,?,-10.6,-10.3%
C=C(C)CNC(=S)Nc1cccc(N)n1,4.1%,-8.6%,-0.8,5.6%
CCn1c(SCc2nc3ccccc3c(=O)[nH]2)nc2ccccc2c1=O,-3.6%,-3.8%,7.0,7.0%
COC(=O)C1=CN(C(C)C)C=C(C(=O)OC)C1c1cc2c(cc1Br)OCO2,?,14.6µM*,-18.4,.
N#Cc1c(NC2CCCCC2)nc(-c2ccco2)c2c1CCCC2,13µM*,16.4µM*,?,-3.6%
CC(C)(C)CC(=O)Nc1ccc(S(=O)(=O)NC2=NCCCCC2)cc1,-5.6%,2.6%,2.0,1.6%
O=S1(=O)c2ccc(Br)cc2N2CC[C@H](C2)N1Cc1ccc(Cl)cc1,6.51µM*,3.26µM*,4.9,3.16µM*
CN(C)c1ccc(C(O)c2cc3ccccc3s2)cc1 (stereo unspecified),?,?,-3.0,-9.8%
COC(=O)c1c(C)nc(C)c(C(=O)OC)c1-c1ccc(OC)c(OC)c1,5.8%,12.6%,-11.5,-0.3%
COc1ccc(Cl)cc1NC(=O)CN(C)C(=O)c1cc2c(s1)CCCC2,18.4µM*,?,14.9,?
COc1ccc(-c2noc(Cn3cc(S(=O)(=O)N4CCCC4)ccc3=O)n2)cc1,-0.8%,-2.5%,11.2,-0.7%
O=S(=O)(Nc1ccc(-c2nc3cccnc3s2)cc1)c1cc(F)ccc1F,17.8%,20.6µM*,-18.9,-6.6%
C=CC[C@@H](CC(=O)N(CCO)Cc1ccccc1)C(=O)NC[C@H](OC(=O)[C@@H](CC=C)Cc1ccc(F)cc1)c1ccccc1,7.0%,?,-26.9,?
Nc1nc(=S)ss1,?,20.6µM*,-5.6,-0.3%
C#CCOCCOCCOCCNc1nc(N2CCN(C(=O)CCCCCCCCCCNC(=O)[C@@H](CCSC)n3cc(CCO)nn3)CC2)nc(N2CCN(C(=O)CCCCCCCCCCNC(=O)[C@H](CO)n3cc(CCCCCN)nn3)CC2)n1,-0.7%,-5.6%,-21.0,-9.3%
Clc1ccc2c(N/N=C/c3cccnc3)ccnc2c1,?,?,4.1,-1.7%
COc1ccc(Nc2cc(C)nc(NCc3ccccc3)n2)cc1,-0.9%,6.6%,22.4,-0.7%
CCOc1ccc2nc(NS(=O)(=O)c3ccc(NC(C)=O)cc3)sc2c1,-1.2%,13.5%,10.1,0.9%
COc1ccc(C2C3=C(COC3=O)Oc3cc4c(cc32)OCO4)cc1OC (stereo unspecified),5.8µM*,2.31µM*,20.2,-10.5%
COCCNC(=O)c1ccc2c3n(nc2c1)-c1ccc(Cl)cc1CO3,-15.5%,-2.2%,-20.3,10µM*
O=C(CCN1CCOCC1)c1ccc2c(c1)OCCO2,?,6.51µM*,-0.8,-7.8%
CN(C)/[N+]([O-])=N/Oc1cc(ON=[N+]([O-])N2CCN(c3ncccn3)CC2)c([N+](=O)[O-])cc1[N+](=O)[O-],.,.,-4.0,.
O=C(Nc1ccc(-c2nc3c(ccc4ccccc43)o2)cc1)c1ccco1,?,4.61µM*,4.9,2.5%
O=C(Nc1ccc(N2CCOCC2)c(Cl)c1)c1c(F)c(F)c(F)c(F)c1F,?,?,12.6,-10.0%
Cc1ccc(-n2[nH]c(C)c(/C=N/n3c(C)nc4ccccc4c3=O)c2=O)cc1,?,4.61µM*,7.7,-28.0%
COc1ccc(F)c(CN2CCC(N3CCC(C(=O)N4CCOCC4)CC3)CC2)c1,-2.9%,1.4%,4.4,2.8%
COc1ccc(NC(=O)c2nc[nH]c2C(=O)Nc2ccccc2C)cc1,18.4µM*,?,-6.1,-12.4%
CCOC(=O)C(=CNc1cc(Cl)c(-c2ccco2)c(Cl)c1)C(=O)OCC,21.9%,16.4µM*,37.5,13.9%
COCCCNC(=S)NCCNc1nc2c(C)c(C)ccc2cc1C#N,?,23.1µM*,0.5,-2.2%

# Screens from PubChem.
